This excerpt belongs to a sample that is enriched for hits.
HT1080-NT tox = kills 2HG-producing HT-1080-NT fibrosarcoma cells | HT-1080-NT fibrosarcoma viability, CellTiter-Glo ATP luminescence, 48 h | Potency, µM (doses to about 46.1 µM), for inactives: top-dose activity, negative = less viability, usual class: cytotoxic | 1.6% of 360,000 active;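 also: NT is the 2HG producing partner of a matched IDH1 knockdown line; potency is read from the fitted curve at half-maximal effect; 0% = DMSO-treated cells and -100% = media-only wells without cells; nearly all actives have a fitted effect of over 55% in size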
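Viability of the 2HG-overproducing fibrosarcoma line after 48 hours of compound exposure at 37 degrees C was determined by luminescence with CellTiter-Glo, and concentration-effect curves were then fitted and categorized.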
DT40 TDP1 no CPT = qHTS for Inhibitors of human tyrosyl-DNA phosphodiesterase 1 (TDP1): qHTS in cells in absence of CPT | DT40 Tdp1-/- hTDP1 cells, no CPT, ATP luminescence, 48 h | Potency, µM (series often up to 46.2 µM), inactives show at the top dose activity change, negative = growth inhibition, actives largely listed as inhibitors | 15% of 420,000 active | AID 686978, 2013; also: potency is read from the fitted curve at half-maximal effect; nearly all actives have a fitted effect of over 55% in size
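Chicken DT40 Tdp1-/- cells complemented with human TDP1, screened without camptothecin (DMSO vehicle only), 400 cells/well. Compounds pin-transferred, cells incubated at 37 °C for at least 48 hr. Growth read as ATP-dependent luminescence (CellTiter-Glo, 30 min at RT).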
12-LOX inh = ALOX12 (human) lipoxygenase inhibition; purified 12hLO, xylenol orange hydroperoxide absorbance; Potency, µM (titrated, usually from 108 µM), without a hit: at the top dose activity change, negative = inhibition, hits mostly inhibitors; P18054; 1.1% of 580,000 active; also: potency is read from the fitted curve at half-maximal effect
Target sequence (P18054 whole entry, looked up): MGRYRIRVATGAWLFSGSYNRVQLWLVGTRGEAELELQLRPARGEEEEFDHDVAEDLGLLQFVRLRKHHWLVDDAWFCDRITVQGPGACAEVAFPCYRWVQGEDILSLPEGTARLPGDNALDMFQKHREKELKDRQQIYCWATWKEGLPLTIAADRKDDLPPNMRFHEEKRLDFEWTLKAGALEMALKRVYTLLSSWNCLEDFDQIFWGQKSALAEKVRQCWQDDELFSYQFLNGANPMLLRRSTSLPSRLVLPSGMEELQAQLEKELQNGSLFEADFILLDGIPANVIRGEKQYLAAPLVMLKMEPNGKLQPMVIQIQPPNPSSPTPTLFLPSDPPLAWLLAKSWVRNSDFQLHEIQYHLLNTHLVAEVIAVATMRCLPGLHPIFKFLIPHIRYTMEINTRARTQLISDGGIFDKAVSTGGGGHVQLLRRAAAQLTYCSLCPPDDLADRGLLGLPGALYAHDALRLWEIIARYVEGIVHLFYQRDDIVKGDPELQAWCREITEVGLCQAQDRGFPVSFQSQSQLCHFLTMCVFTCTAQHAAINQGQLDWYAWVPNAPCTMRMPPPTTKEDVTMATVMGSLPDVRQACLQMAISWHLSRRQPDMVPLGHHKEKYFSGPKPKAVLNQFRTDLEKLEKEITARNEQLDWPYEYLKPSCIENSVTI
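Purified human 12hLO (150 nM final) in 25 mM Hepes, 0.01% Triton X-100, pH 7.0 was preincubated 15 min at room temperature with compound. Then 40 uM arachidonic acid was added, 30 min. Hydroperoxide was read by Fe-XO absorbance ratio 573/405 nm.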
IL1B secr inh = blocks inflammasome-driven IL-1 beta release; THP-1 LPS/ATP IL-1B secretion, AlphaLISA, 16 h; hits give low values; AID 743279; activity change, % at 57.5 µM; 4.7% of 360,000 active; in the data active = activity change below about -50%; inconclusive = mostly about -30% to -49%
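Secreted IL-1B measured by AlphaLISA bead assay after 16 h compound exposure of THP-1 cells; compounds (final up to 57.5 uM) added 1 h before LPS (250 ng/mL) and ATP (1.25 mM) stimulation; lower signal means less secretion.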
HT1080 IDH1KD tx = HT-1080 IDH1 knockdown cell toxicity (counter line). Potency, µM (doses to about 46.1 µM), for the others: top-dose activity, negative = toxicity, most hits filed as cytotoxic. 2% of 360,000 active. HT-1080 IDH1 knockdown viability, ATP luminescence, 48 h. AID 686971;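 also: potency is read from the fitted curve at half-maximal effect; 0% = DMSO wells and -100% = cell-free medium wells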
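Cytotoxicity counter-line: IDH1KD HT-1080, 48 h, CellTiter-Glo. Curves classed by r2, magnitude and activity.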
DT40 TDP1 CPT = DT40-hTDP1 cell growth loss with CPT | chicken DT40 Tdp1-/-;hTDP1 cells + 20 nM CPT, ATP luminescence, 48 h | Potency, µM (top dose mostly 46.2 µM), for the others: at the highest dose activity change, negative = growth inhibition, most hits filed as inhibitors | 12% of 420,000 active | AID 686979; also: potency is read from the fitted curve at half-maximal effect; nearly all actives have a fitted effect of over 55% in size
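Chicken DT40 Tdp1-/- cells stably complemented with human TDP1 were seeded at 400 cells/well in medium containing 20 nM camptothecin, exposed to pin-transferred compounds, and grown at 37 °C for at least 48 hr. Viability was read as ATP luminescence.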
An asterisk follows results filed as active; i = inactive; ? = inconclusive; / = not tested or not shown; [ ] = another dose, or the depositor's remark. Unless noted, calls follow the shape of the dose curve; as a rule, active = well fitted curve in the direction sought with a large enough effect; inconclusive = small, poorly fitted or top-dose-only effect, or another doubt; inactive = no such curve, though single readings can be large; an effect the other way counts as inactive or inconclusive. Unless noted, % is scaled to controls: 0 for no effect and ±100 for the full control effect.

SMILES | HT1080-NT tox | DT40 TDP1 no CPT | 12-LOX inh | IL1B secr inh | HT1080 IDH1KD tx | DT40 TDP1 CPT
Cc1ccc(S(=O)(=O)N2c3cc(C)ccc3OCC2C(C)(C)C)cc1 (stereo unspecified) | ? | ? | 0.0% | 6.3 | ? | ?
CCOC(=O)c1ccc(NC(=O)c2c(Cl)cc(C)nc2C)cc1 | -6.9% | 5.17µM* | 0.0% | ? | -9.1% | 3.26µM*
COc1cc(C(=O)NCCOc2cc(C)cc(C)c2)c(Br)c(OC)c1OC | ? | ? | 0.5% | 11.1 | -21.0%[9.24 µM] | 16.4µM*
CCOc1ccc(-c2nnc(N3CCCCC3)c3ccccc23)cc1 | ? | 16.4µM* | -45.9% | ? | ? | 23.1µM*
CC(C)C[C@@H](COc1ccccc1)N1CCN(CCc2ccccc2)CCC1=O | -3.1% | 20.6µM* | 11.1% | -3.3 | -6.7% | 11.2µM*
NCCNC(=O)c1c(O)c2cccc3c2n(c1=O)CCC3 | -5.1% | ? | 8.1% | -91.7* | -1.9% | -2.5%
CCOc1cc(C#N)c(NC(=O)c2ccc(Cl)cc2)cc1OCC | / | / | 29.8% | / | / | /
Cc1cc(C(=O)NC(=S)Nc2cccc(C(=O)O)c2C)ccc1[N+](=O)[O-] | 7.4% | 6.6% | 20µM* | -2.3 | 1.2% | -1.1%
CCCN(C(=O)c1nn(-c2ccc(OC)cc2)c(=O)c2c1c1ccccc1n2C)c1ccc(CC)cc1 | / | ? | -20.6% | / | / | -17.2%
O=C(Cn1nc2c(cc1=O)CCCCC2)Nc1ccccc1 | / | / | 35.3% | / | / | /
COc1cc(C(=O)Nc2ccccc2N2CCCCC2)cc(OC)c1OC | 6.3% | 20.6µM* | -0.3% | -20.1 | -7.7% | ?
CSc1ccc(NC(=O)c2cc3c(s2)CN(C2CC2)C3)cc1 | / | / | 468.9% | / | / | /
COC(=O)C(C)Sc1ncnc2c1nnn2-c1ccc(F)cc1 (stereo unspecified) | ? | ? | 0.0% | -3.5 | ? | -58.8%
Cc1ccccc1NC(=O)c1ccc(CN2CCC(Cc3ccccc3)CC2)cc1 | 23.1µM* | 20.6µM* | -25.4% | -82.8* | ? | ?
N[C@@H]1CC[C@H](C(=O)Nc2ccc(CC(=O)N3CCCC3)cc2)C1 | / | / | 21.3% | / | / | /
CN(C)c1ccc(/C=N\NC(=O)c2cccc3cc[nH]c23)cc1 | -4.1% | 6.51µM* | i | -10.1 | -25.0% | ?
COc1ccc(-c2cc(OC(=O)c3ccc(F)cc3)c3c(C)oc(C)c3c(=O)c2)cc1OC | / | ? | ? | / | / | 18.4µM*
Cc1nc(-c2cccnc2)sc1C(=O)Nc1cccc(C(F)(F)F)c1 | 10.2% | 18.4µM* | -2.9% | 10.0 | 18.4% | ?
CCn1cc(CN2CCC3(CCC3NC(=O)COC)CC2)cn1 (stereo unspecified) | / | / | 41.6% | / | / | /
O=C(CC1CCCCN(Cc2ccccc2)C1=O)N1CCc2ccccc2C1 (stereo unspecified) | / | / | 27.5% | / | / | /
CCNc1c(NC(=O)Cc2ccc(F)cc2)c(=O)oc2ccccc12 | / | / | -4.7% | / | / | /
CC[C@]1(c2ccccc2C)ON(c2ccccc2C(F)(F)F)C1=O | 3.3% | -13.8% | 2.2% | -2.0 | -6.3% | -2.8%
Cc1nc2c(C(=O)NCCCN(CC(C)C)CC(C)C)cnn2c(C)c1Cc1c(F)cccc1Cl | / | 20.6µM* | -24.8% | / | / | 23.1µM*
CC(=O)Nc1ccc2nc(SCC(=O)Nc3ccc(N4CCOCC4)c(Cl)c3)sc2c1 | -0.3% | ? | ? | 0.0 | -13.5% | ?
O=C1Nc2ccc(-c3ccco3)cc2C(=O)N2CCN(C(=O)NC3CCCCC3)C[C@H]12 | / | / | 7.6%[176 µM] | / | / | /
COc1ccc(NC(=O)c2cccc(NC(=O)C(C)C)c2)c([N+](=O)[O-])c1 | 4.2% | 16.4µM* | -5.1% | 1.4 | -3.5% | ?
COc1ccc(-c2c(C)nn3c(N4CCN(Cc5ccccc5)CC4)cc(C)nc23)cc1OC | 3.2% | 23.1µM* | 24.1% | 7.6 | 3.6% | 23.1µM*
